Most compounds without a hit are left out; they make up all but 4.7% or so of the library.
EBI2 block: EBI2 receptor antagonists, beta-arrestin recruitment, primary screen, cell-based, luminescence, 7a,25-OHC stimulation, uHTS; G-protein coupled receptor 183 (Homo sapiens), P32249; 7a,25-OHC stimulated; inhibition, % at 5 µM; hit rate 0.81% among 360,000; in the data active = inhibition above about 38%;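 note: enzyme fragment complementation signal reports receptor beta-arrestin coupling in cells; 0% = agonist plus DMSO wells and 100% = wells without agonist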
Target sequence (P32249 whole entry, looked up, the tested form may be a part): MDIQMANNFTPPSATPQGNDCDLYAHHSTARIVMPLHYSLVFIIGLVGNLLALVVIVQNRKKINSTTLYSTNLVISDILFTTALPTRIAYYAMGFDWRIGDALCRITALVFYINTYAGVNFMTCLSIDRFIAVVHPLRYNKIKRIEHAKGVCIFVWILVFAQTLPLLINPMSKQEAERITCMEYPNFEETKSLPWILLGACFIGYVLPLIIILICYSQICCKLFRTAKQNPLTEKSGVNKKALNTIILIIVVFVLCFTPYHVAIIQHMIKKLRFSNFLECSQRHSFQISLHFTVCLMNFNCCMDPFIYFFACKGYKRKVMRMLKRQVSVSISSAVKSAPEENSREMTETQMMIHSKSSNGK
tim23-1 inh: growth inhibitors of tim23-1 mutant yeast, primary screen, luminescence, uHTS | S. cerevisiae tim23-1 growth, BacTiter-Glo luminescence, 24 h | inhibition, % at 20 µM | hit rate 1.3% among 330,000 | AID 463212, 2010;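 active = growth inhibition of the mutant yeast at or above 50%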;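 note: temperature-sensitive mutant grown at 25 °C; plate controls were DMSO-treated mutant yeast for no effect and medium wells lacking yeast for full effect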
PfHsp90 yeast 2: growth inhibition of PfHsp90-expressing yeast, primary screen, antimalarial PfHsp90 inhibitor project, S. cerevisiae, BacTiter-Glo luminescence, single point, set 2. BacTiter-Glo ATP, 48 h; yeast lacking PDR1 and PDR3 efflux regulators. inhibition, % at 9.4 µM. hit rate 0.32% among 310,000;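 active = every replicate shows inhibition above about 80%, whatever the replicate mean, limit read from the data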;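 note: 0% = DMSO neutral controls and 100% = 20 µM radicicol positive controls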
SKKanGAS inh: S. pyogenes SKKanGAS growth inhibitors in kanamycin, primary screen, streptokinase expression inhibitor project, SKKanGAS strain, BacTiter-Glo luminescence; hit rate 1.3% among 300,000; 6 h; inhibition, % at 7.5 µM; AID 1662, 2009;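 active = mean replicate score, as percent of positive control median, at least 50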;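 note: strain carries kanamycin resistance gene driven by streptokinase promoter and grows in 40 µg/ml kanamycin; loss of luminescence reflects streptokinase promoter inhibition or plain growth inhibition; 0% = median of DMSO wells and 100% = positive control at its reference dose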
tim10-1 inh: growth inhibitors of tim10-1 mutant yeast, primary screen, luminescence, uHTS | S. cerevisiae tim10-1 ts strain growth, BacTiter-Glo, 24 h | hit rate 2.2% among 330,000 | inhibition, % at 20 µM;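 active = inhibition of at least 40%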;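 note: mutant grown at 25 °C; 0% = DMSO wells with yeast and 100% = wells holding no yeast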
TIM10 inh: growth inhibitors of isogenic TIM10 control yeast, primary screen, counter-screen for tim10-1 yeast inhibitor project, luminescence, uHTS; S. cerevisiae TIM10 strain growth, BacTiter-Glo luminescence, 24 h; inhibition, % at 10 µM; hit rate 1.4% among 330,000;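 active = inhibition of 40% or more at the single tested concentration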;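 note: wild-type TIM10 isogenic control strain grown at permissive 25 °C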
tim23-1 conf: tim23-1 mutant yeast growth inhibitors, confirmation, luminescence, single concentration | shares compounds with tim23-1 inh | S. cerevisiae tim23-1 growth, BacTiter-Glo luminescence, 24 h | inhibition, % at 20 µM | hit rate 83% among 4,400;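 active = inhibition above about 39% in either of two replicate wells at 20 µM, limit read from the data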;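 note: temperature-sensitive tim23-1 mutant grown at 25 °C; 0% = DMSO wells with yeast and 100% = medium wells without yeast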
* marks the source's active call; other numbers are inactive results; . = no result shown.

SMILES | EBI2 block | tim23-1 inh | PfHsp90 yeast 2 | SKKanGAS inh | tim10-1 inh | TIM10 inh | tim23-1 conf
O=C(CC(=O)c1cc(Cl)ccc1O)c1ccccc1 | 5 | 55* | -39 | 111* | 34 | 23 | 65*
COc1ccc(CN2CCN(C(=O)c3cccc4ccccc34)CC2)cc1Br | 13 | 50* | -12 | 4 | -7 | 4 | 19
C=CCn1c(-c2cc(-c3ccc(C)cc3)nc3ccccc23)n[nH]c1=S | 3 | 60* | -84 | 3 | 33 | 40 | 53*
COc1ccc(OC)c(NC(=O)COC(=O)C2CCCCC2)c1 | -7 | 25 | . | . | 8 | 14 | .
O=C(NCc1ccccc1C(F)(F)F)c1cccc2c1C(=O)c1ccc(N3CCCCC3)cc1S2(=O)=O | 29 | -13 | 2 | . | -3 | -9 | .
CCNC(=O)N(C)c1c(CC)nc2ccc(C(=O)N3CCN(C(=O)c4ccco4)CC3)cn12 | -1 | . | . | . | . | . | .
Cc1ccc2nc(-c3ccc(F)cc3)c(Cc3ccccc3C(F)(F)F)n2c1 | -3 | . | . | . | . | . | .
CC(=O)Nc1ccc(OS(=O)(=O)c2cc(Cl)ccc2C)cc1 | -15 | 52* | -2 | -11 | 19 | 1 | 46*
N=c1oc2ccc([N+](=O)[O-])cc2cc1C(=O)NCc1ccccc1 | 8 | 59* | -2 | -3 | 26 | 15 | 56*
Cc1ccc(S(=O)(=O)N2[C@@H](c3ccc(C(C)(C)C)cc3)C(C(=O)O)=CC[C@H]2c2cccc(Cl)c2)cc1 | -2 | 53* | -6 | . | 19 | 20 | 44*
NNC(=O)Cc1cccc2ccc(Cl)cc12 | -1 | . | . | . | . | . | .
CSC1=N/C(=C\c2ccc(C)cc2)C(=O)S1 | 0 | 61* | 17 | 4 | 29 | 9 | 56*
O=C(Nc1ccc2c(c1)OCO2)c1ccccc1 | 1 | 22 | 1 | 9 | -27 | 6 | .
Oc1ccc(-c2csc(Nc3ccccn3)n2)c(O)c1 | -11 | 72* | -26 | 1 | 26 | 10 | 54*
CCN(CC)c1ccc(NC(=O)CNCc2ccccc2Cl)c(C)c1 | -1 | 27 | 2 | 0 | 26 | 2 | .
Cc1ccc(-c2nc(Nc3ccc(O)cc3)c3ccccc3n2)cc1 | 1 | 74* | -11 | 3 | 14 | 27 | 44*
COc1cc(C(=O)OC(C)CN2CCCCC2)cc(OC)c1OC (stereo not drawn) | -17 | 0 | 8 | 4 | 9 | -15 | .
O=C(C1CC(=O)N(c2ccc(F)cc2)C1)N1CCC(c2nc3ccccc3[nH]2)CC1 (stereo not drawn) | -9 | 14 | 4 | 0 | 9 | 10 | .
C/C(=N\NC(=O)CSc1ncccn1)c1ccc2c(c1)OCCO2 | 7 | 53* | -5 | -4 | -1 | -15 | 15
NC(=S)N/N=C/c1coc2cc(Br)ccc2c1=O | -1 | 58* | -13 | 32 | 28 | 32 | 58*
COc1ccc(-c2nnn(CC(=O)N(Cc3ccc(F)cc3)C(C(=O)NC3CCCC3)c3ccc(F)cc3)n2)cc1 (stereo not drawn) | 9 | -27 | -16 | 3 | -11 | 3 | .
CCOC(=O)/C(=N/Nc1ccc(C)cc1)S(=O)(=O)c1ccc(Cl)cc1 | -20 | 13 | 11 | 20 | 18 | 11 | .
CCOc1ccc(N=C(C)C2=C(O)c3ccccc3C2=O)cc1 | -10 | 60* | 17 | 20 | 8 | 17 | 58*
Cc1ccccc1C(=O)Oc1cccc2c(O)cccc12 | 1 | 72* | -15 | 9 | 28 | 30 | 49*
N#Cc1c(NC(=O)c2ccc([N+](=O)[O-])o2)sc2c1CCC2 | 4 | 58* | -33 | -4 | 37 | 38 | 69*
SMILES | EBI2 block | tim23-1 inh | PfHsp90 yeast 2 | SKKanGAS inh | tim10-1 inh | TIM10 inh | tim23-1 conf
CC[C@]12c3[nH]c4ccc(OC)cc4c3CCN1C(=O)C(CC(=O)NCc1ccc(OC)c(OC)c1)C[C@@H]2C(=O)N1CCN(C(=O)C2CC2)CC1 (stereo partly drawn) | -2 | 13 | 1 | . | -2 | -3 | .
C[n+]1c2n(c3ccccc31)N=C(c1ccc(-c3ccccc3)cc1)CS2 | 17 | 60* | -54 | 39 | -3 | 8 | 47*
O=C1CC(NS(=O)(=O)c2ccc([N+](=O)[O-])cc2)CN1c1cccc(F)c1 (stereo not drawn) | -16 | 8 | . | 7 | 29 | 2 | .
COc1cc(NC(=S)N2CCN(S(C)(=O)=O)CC2)cc(OC)c1 | -11 | -2 | -20 | . | -15 | 2 | .
C/C(=N/NC(=O)c1ccc2c(c1)OCO2)c1ccc(Br)s1 | -15 | -17 | -1 | 14 | 4 | -6 | .
CCOC(=O)C1C(C)=C(Nc2ccc(OC)cc2)C(=O)N1c1ccc(OC)cc1 (stereo not drawn) | -4 | -12 | 7 | -1 | 3 | -8 | .
COc1ccccc1CNC(=O)[C@@H](NC(=O)C1CCN(C(=O)[C@@H]2CCCN2)CC1)C(C)C | -9 | -6 | -6 | 2 | -4 | 6 | .
C=CCSc1nc(-c2ccccc2)c(C#N)c(=O)[nH]1 | 4 | 14 | -15 | . | -3 | 4 | .
CS/C(Nc1cc(Cl)ccc1Cl)=C(/C#N)C(=O)c1ccco1 | 15 | 59* | -5 | 54* | 33 | 25 | 52*
CCc1[nH]nc2c1C(c1ccc(C)o1)C(C#N)=C(N)O2 (stereo not drawn) | -14 | -2 | . | -3 | -2 | -3 | .
COc1ccc(N(C(=O)c2ccncc2)S(=O)(=O)c2ccc(F)cc2)cc1 | -2 | -106 | . | 1 | -45 | -28 | .
CCOC(=O)c1cccc2c1-c1ccccc1/C2=N/O | 9 | 71* | -65 | -5 | 13 | 33 | 54*
O=[N+]([O-])c1nn(-c2ccc3c(c2)OCCO3)n(O)c1=Nc1ccccc1 | -1 | 53* | -91 | 2 | 36 | 5 | 23
O=C(OCc1cccc(F)c1)c1cc2ccccc2cc1O | 0 | 94* | -14 | 13 | 7 | 15 | 28
Oc1ccc2ccccc2c1C=NCc1ccccc1 | -3 | 65* | 29 | 5 | 4 | 8 | 60*
CC1Sc2ccc(S(=O)(=O)N3CCN(c4ccccc4)CC3)cc2NC1=O (stereo not drawn) | 2 | 29 | -22 | -6 | 26 | 13 | .
Oc1ccc(N=Nc2ccccc2)cc1 | 8 | 55* | -32 | 6 | 39 | 25 | 47*
CC#CC(=O)N1CCC(CO)(CCc2ccccc2)CC1 | -6 | 13 | -22 | -8 | 6 | -14 | .
